Growth data for eight compounds are collected here from PubChem BioAssay (NCI).

Some test systems named below: HCT-15 colon; HT29 colon; SNB-75 CNS; SNB-19 CNS; U251 CNS; PC-3 prostate; SK-MEL-5 melanoma; UACC-62 melanoma; LOX IMVI melanoma; SK-MEL-28 melanoma; SK-MEL-2 melanoma; EKVX NSCLC; SN12C renal; UO-31 renal; TK-10 renal; ACHN renal; CAKI-1 renal; CCRF-CEM leukemia; MOLT-4 leukemia; A498 renal.
Common to all, as to assay: NCI-60 one-dose screen, 48 h (100 = growth as untreated, 0 = no growth, -100 = all killed)
Settings in all cases: 10 µM unless noted

Structures are written as SMILES. About 83,000 compounds went through this panel and 20% of them were active in at least one assay; those are over-represented in the sample as a whole.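 The endpoint reported here, percent growth, reads 100 for growth as untreated, 0 for no net growth and -100 for all cells dead.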 Unmarked numbers belong to inactive results. Active and inactive are the calls of the source. How the source made its calls: active means growth percent below 10; inactive means the rest.

As to `COc1ccc2[nH]cc(-c3nc(-c4c[nH]c5ccncc45)cs3)c2c1`, the growth with HCT-15 colon was -10.2% (active); in the assay on HT29 colon it was -15.7% (active); with SNB-75 CNS, 76.1%; in the assay with SNB-19 CNS, 47.1%; in the assay with U251 CNS it was -49.4% (active); in the assay on PC-3 prostate, 42.4%. Moreover, the growth in the assay on SK-MEL-5 melanoma was 43.3%; with UACC-62 melanoma, 84.2%; in the assay with LOX IMVI melanoma, -87.4% (active); in the assay with SK-MEL-28 melanoma, -88.5% (active); in the assay with SK-MEL-2 melanoma, 84.7%; in the assay with EKVX NSCLC, 10.8%. Moreover, the growth in the assay with SN12C renal was 71.9%; in the assay with UO-31 renal it was 49%; in the assay with TK-10 renal it was 71.1%; with ACHN renal it was 4.58% (active); with CAKI-1 renal, 9.06% (active); in the assay on CCRF-CEM leukemia, -7.05% (active). The growth with MOLT-4 leukemia was -8.02% (active).

For `N#Cc1nc(-c2ccccc2)oc1S(=O)(=O)N1CCOCC1`, the growth was -15.4% (active) in the assay on HCT-15 colon; 99.5% in the assay with HT29 colon; 94.4% with SNB-75 CNS; 91.7% with SNB-19 CNS; 93.7% in the assay with U251 CNS; 100% in the assay on PC-3 prostate. The growth in the assay on SK-MEL-5 melanoma was 91.6%; in the assay with UACC-62 melanoma it was 91%; in the assay on LOX IMVI melanoma, 68.2%; in the assay on SK-MEL-28 melanoma it was 106%; with SK-MEL-2 melanoma, 90.2%; in the assay on EKVX NSCLC, 106%. Also, the growth in the assay on SN12C renal was 74.1%; with UO-31 renal it was 82.9%; with TK-10 renal it was 94.5%; in the assay on ACHN renal it was -97.7% (active); in the assay with CAKI-1 renal it was 66.9%; with A498 renal it was 89.7%. The growth in the assay with CCRF-CEM leukemia is -20.9% (active); in the assay with MOLT-4 leukemia, -16% (active).

Turning to `N#C/C(=C\c1ccc(Br)cc1)n1nnc2ccc(F)cc21`, the growth in the assay with HCT-15 colon is -18.2% (active); with HT29 colon, 3.64% (active); in the assay with SNB-75 CNS it was 0.279% (active); in the assay on SNB-19 CNS, 19.5%; in the assay on U251 CNS it was 1.71% (active); in the assay with PC-3 prostate it was 7.5% (active). For the same compound, the growth is 6.12% (active) in the assay with SK-MEL-5 melanoma; -54.7% (active) in the assay with UACC-62 melanoma; -63.7% (active) in the assay on LOX IMVI melanoma; -5.29% (active) in the assay on SK-MEL-28 melanoma; 13.8% in the assay on SK-MEL-2 melanoma; 49.9% with EKVX NSCLC. The growth is -51.2% (active) in the assay with SN12C renal; -36.4% (active) in the assay on UO-31 renal; -3.76% (active) in the assay on TK-10 renal; -37.9% (active) in the assay with ACHN renal; -4.59% (active) with CAKI-1 renal; -15.6% (active) with A498 renal. For the same compound, the growth is -10.2% (active) in the assay with CCRF-CEM leukemia and -20% (active) in the assay with MOLT-4 leukemia.

With `COc1cnc2c(c1)C(=O)c1c-2n(CCCNCCO)c(=O)c2ccncc12`, the growth is 23.1% in the assay on HCT-15 colon; 3.25% (active) with HT29 colon; 12.1% with SNB-75 CNS; 7.52% (active) in the assay with SNB-19 CNS; 0.604% (active) in the assay with U251 CNS; 6.97% (active) with PC-3 prostate. For the same compound, the growth in the assay on SK-MEL-5 melanoma was -78.4% (active); with UACC-62 melanoma it was -49.1% (active); in the assay with LOX IMVI melanoma, -40.5% (active); in the assay with SK-MEL-28 melanoma it was -13.1% (active); with SK-MEL-2 melanoma, -2.38% (active); in the assay on EKVX NSCLC, 19.7%. The growth in the assay with SN12C renal is 4.98% (active); in the assay with UO-31 renal, -19.8% (active); in the assay with TK-10 renal it was 15.9%; in the assay with ACHN renal, -49.8% (active); in the assay with CAKI-1 renal it was 28.7%; in the assay with CCRF-CEM leukemia it was 11.1%. Further, the growth in the assay with MOLT-4 leukemia was -7.69% (active).

Regarding `Fc1cccc(CNc2c3ccccc3nc3ccccc23)c1F`, the growth in the assay with HCT-15 colon was 39.5%; with HT29 colon it was 29.1%; in the assay with SNB-75 CNS it was 78.8%; in the assay with SNB-19 CNS it was 58.5%; in the assay on U251 CNS it was 65.6%; in the assay with PC-3 prostate it was 57.1%. The growth in the assay with SK-MEL-5 melanoma was 83%; in the assay on UACC-62 melanoma, 75.7%; in the assay with LOX IMVI melanoma, 39.2%; in the assay on SK-MEL-28 melanoma, 96.9%; in the assay with SK-MEL-2 melanoma, 107%; in the assay on EKVX NSCLC it was 62.9%. For the same compound, the growth is 49% in the assay with SN12C renal; 89.2% in the assay on TK-10 renal; 30.6% in the assay with ACHN renal; 45.7% in the assay on CAKI-1 renal; -0.792% (active) with A498 renal; 62.4% in the assay on CCRF-CEM leukemia. Moreover, in the assay with MOLT-4 leukemia, the growth was 28.4%.

With `COc1ccc(N2CCC(=O)NC2=S)cc1`, the growth with HCT-15 colon was 102%; in the assay on HT29 colon, 105%; with SNB-75 CNS it was 96.6%; with SNB-19 CNS it was 105%; with U251 CNS, 103%; in the assay on PC-3 prostate, 107%. In addition, the growth was 99.2% in the assay with SK-MEL-5 melanoma; 99.2% in the assay with UACC-62 melanoma; 94.8% in the assay on LOX IMVI melanoma; 111% in the assay on SK-MEL-28 melanoma; 102% with SK-MEL-2 melanoma; 102% in the assay with EKVX NSCLC. Moreover, the growth was 98.3% in the assay on SN12C renal; 86.5% with UO-31 renal; 100% with TK-10 renal; 104% in the assay on ACHN renal; 95.4% in the assay with CAKI-1 renal; 111% in the assay on CCRF-CEM leukemia. Also, the growth in the assay with MOLT-4 leukemia was 105%.

For the compound `O=C1CC(N2C(=O)/C(=C/C(Cl)=C\c3ccc([N+](=O)[O-])cc3)SC2=S)C(=O)N1c1ccc(Cl)cc1` (centres undefined), the growth in the assay with HCT-15 colon was -8.75% (active); in the assay on HT29 colon, 4.25% (active); in the assay on SNB-75 CNS it was 17.2%; in the assay on SNB-19 CNS, 17.4%; in the assay with U251 CNS, 1.45% (active); in the assay with PC-3 prostate it was -5.48% (active). The growth in the assay on SK-MEL-5 melanoma was 59.9%; with UACC-62 melanoma, 16.4%; in the assay on LOX IMVI melanoma, -71.7% (active); with SK-MEL-28 melanoma it was 18.2%; in the assay with SK-MEL-2 melanoma it was 68.3%; with EKVX NSCLC, 32.3%. For the same compound, the growth in the assay on SN12C renal was 4.02% (active); with TK-10 renal it was 38%; in the assay on ACHN renal it was 1.2% (active); in the assay on CAKI-1 renal it was 23.5%; in the assay with A498 renal, 55%; with CCRF-CEM leukemia, 11.4%. Further, the growth in the assay on MOLT-4 leukemia was 11.7%.

Take `CCCCN1C(=O)/C(=c2\sc3n(c2=O)C2C(NN=3)N(CC)C(=O)N2CC)c2ccccc21` (centres undefined): the growth in the assay with HCT-15 colon is 8.29% (active); in the assay with HT29 colon it was 0.704% (active); with SNB-75 CNS it was -17.6% (active); in the assay on SNB-19 CNS it was 25%; in the assay on U251 CNS, 5.8% (active); in the assay with PC-3 prostate, 20.7%. Moreover, the growth in the assay with SK-MEL-5 melanoma was 29.2%; in the assay with UACC-62 melanoma, 18.9%; in the assay on LOX IMVI melanoma, 20.1%; in the assay on SK-MEL-28 melanoma, 48.1%; in the assay on SK-MEL-2 melanoma, 21.9%; with EKVX NSCLC it was 52.1%. In addition, the growth in the assay on SN12C renal is 19.3%; with TK-10 renal, 55.9%; in the assay on ACHN renal, 23.9%; in the assay on CAKI-1 renal it was 18.1%; with A498 renal, -2.15% (active); with CCRF-CEM leukemia, 7.34% (active). Besides, in the assay on MOLT-4 leukemia, the growth was 11.1%.
